From PubChem BioAssay
Insulin prom up: MIN6 insulin promoter up-regulation; 0.3% of 190,000 active; z-score at 5 µM; AID 1625; MIN6 insulin promoter-GFP reporter, high-content imaging; active compounds read high;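 active = z-score above 3 at 5 µM with at least 500 cells counted in the well; inconclusive = wells under 500 cells, flagged as cytotoxic or low count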
WT yeast gro inh: growth inhibition of WT yeast, mitochondrial fusion screen. 2.1% of 190,000 active. inhibition, % at 10 µM. AID 1362. mitochondrial fusion phenotypic screen, WT strain; in the data active = inhibition above about 58%; tested in S. cerevisiae
Autophagy mod: autophagy modulation, high-content screen; MEF GFP-LC3 puncta imaging; test concentration mostly 10 µM; calls only at 10 µM (by protocol); AID 463193; 0.98% of 190,000 active;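 active = percentage of spot-positive cells more than 3 SD above its plate mean, without a fluorescence outlier flag or 80% toxicity; inconclusive = no clear call, values can overlap the other calls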;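 also: spot-positive cell cutoff set from DMSO-treated cells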
L major viab: inhibitors of Leishmania major promastigote growth | Leishmania major promastigotes, resazurin fluorescence viability | inhibition, % at 10 µM | 9% of 200,000 active | AID 1063; in the data active = inhibition above about 50%;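 also: promastigotes grown with compound for 44 hours at 28 °C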
Insulin prom inh: TRM-6 insulin promoter activity inhibition; 0.9% of 130,000 active; inhibition, % at 2 µM; TRM-6 cells (human fetal islet line), insulin promoter-eGFP reporter, imaging; reporter expression induced with tamoxifen;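 active = inhibition above the mean plus 3 SD, with well images judged a real hit on visual review, cut at about 60% in these data, passing the limit was not always enough; inconclusive = inhibition over the cutoff but images rejected on review; inactive = inhibition not above the cutoff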
Active calls of the source: *; i = inactive; ? = inconclusive; . = no result shown; + = active, no number. Hits are enriched below; roughly 11% of the tested compounds scored in any of these assays.

SMILES | Insulin prom up | WT yeast gro inh | Autophagy mod | L major viab | Insulin prom inh
CN1CCN(C(=O)c2cc3nc(-c4ccccc4)cc(-c4ccccc4)n3n2)CC1 | 0.17 | 11 | i | 95* | -29
Cc1ccc2nc(SCC(=O)O)nc(C)c2c1 | 0.35 | -15 | i | -9 | 0
CCOC(=O)c1cnc(-n2nc(C)cc2C)nc1NNc1ncc(-c2ccccc2)cn1 | 0.53 | . | . | . | .
Cc1cc(C)c2oc(-c3ccc(Cl)c(NC(=O)c4ccc(C#N)cc4F)c3)nc2c1 | 0.23 | 4 | + | 13 | 29
CCNc1ccc(Br)cc(C(=O)/C=C/c2c(Cl)cccc2Cl)c1=O | ? | 11 | + | 100* | 10
COCCCNC(=O)CCCCCNS(=O)(=O)c1ccc(Br)cc1 | 0.02 | -1 | i | 1 | .
Clc1cccc(-c2nc(NCCCN3CCOCC3)c3ccccc3n2)c1 | -0.7 | 24 | i | 80* | .
O=C(NCCCn1ccnc1)c1ccc(N2CCCCCC2)c([N+](=O)[O-])c1 | 0.09 | -12 | i | 90* | .
CC(C)c1ccc2[nH]c(O)c(N=NC(=O)c3cccc(S(=O)(=O)N4CCCCC4)c3)c2c1 | -0.72 | 2 | i | 99* | 13
CCCCN(C(=O)Cn1ncc(Cl)c(Cl)c1=O)c1c(N)n(CC(C)C)c(=O)[nH]c1=O | -0.35 | . | . | . | .
CC(=O)Nc1ccc(C(=O)OCc2ccc(Br)cc2)cc1 | 1.3 | 69* | i | 2 | 38
O=C(CCS(=O)(=O)Cc1ccc(Cl)cc1)NCCCN1CCOCC1 | 0.58 | 11 | i | 89* | 28
Cc1cc(C)n(-c2nnc(NCc3ccc(Cl)cc3)nn2)n1 | -0.09 | 18 | i | 91* | .
CC(Sc1nc(N(C)C)nc(N2CCOCC2)n1)C(=O)Nc1ccccc1 (configuration not stated) | -1.3 | 8 | i | 63* | 0
Cc1ccccc1N(CC(=O)Nc1ccccc1C(=O)NCc1ccco1)S(=O)(=O)c1ccccc1 | -0.75 | -21 | i | 11 | -73
CCOC(=O)C1CCN(C(c2cc3c(C)ccc(C)c3[nH]c2=O)c2nnnn2C2CCCCC2)CC1 (configuration not stated) | -0.56 | 36 | i | 99* | 18
COc1ccc(S(=O)(=O)N2CCCCC2)cc1NC(=O)CSc1ncnc2ccccc12 | -4.5 | 12 | i | 4 | .
CCCCCC(=O)NNC(=O)c1ccc(-c2ccccc2)cc1 | 0.93 | -2 | i | -3 | -7
CS(=O)(=O)N1CCC(C(=O)NCc2ccc(F)cc2)CC1 | -0.75 | 1 | i | -8 | .
CC(C)C[C@H](NC(=O)c1nc[nH]c1C(=O)NCc1ccccc1)C(=O)OCc1ccccc1 | -0.17 | 11 | i | 17 | .
COc1ccc(N=C2CC(C)(C)CC(=O)/C2=C(/O)c2ccccc2)cc1 | -0.82 | -3 | i | 13 | .
COC(=O)c1cc2sccc2n1Cc1nc(-c2cccc(Cl)c2)oc1C | 0.33 | -4 | i | 64* | .
Cc1ccc(Cl)cc1NC1=C/C(=N\S(=O)(=O)c2cccs2)c2ccccc2C1=O | -0.7 | 96* | i | 100* | -12
O=C(c1ccncc1)N1CCN(C2CCC(c3ccccc3)CC2)CC1 (configuration not stated) | -0.28 | . | . | . | .
O=C(NCC1CCCO1)C(=O)NCC(c1ccco1)N1CCN(c2ccccc2F)CC1 (configuration not stated) | -0.12 | 6 | i | 53* | -90
SMILES | Insulin prom up | WT yeast gro inh | Autophagy mod | L major viab | Insulin prom inh
CO/N=C(\c1nonc1N)N1CCN(c2ccc(Cl)cc2[N+](=O)[O-])CC1 | . | 75* | i | 2 | -8
Cc1oc2c(CN3CCCC3)c(O)ccc2c(=O)c1Oc1ccccc1Br | 0.08 | 5 | i | 49 | .
COc1ccc(OCC(O)Cn2c(=N)n(CCN3CCOCC3)c3ccccc32)cc1 (configuration not stated) | -1.7 | 3 | i | -5 | -64
Cc1cccc2c1N(CCOc1ccccc1Cl)C(=O)C2=O | 0.3 | 13 | i | 67* | -49
O=C(NNC(=O)c1ccccn1)c1cccc([N+](=O)[O-])c1 | -0.33 | -6 | i | 58* | 55
CCCOC(=O)CC1C(=O)NCCN1C(=O)OC(C)(C)C (configuration not stated) | -0.27 | -14 | i | -2 | .
Cc1ccc(C(C(=O)NCC2CCCO2)N(Cc2ccccc2)C(=O)c2ccc(-c3ccccc3)[nH]2)o1 (configuration not stated) | -0.57 | 69* | i | 53* | ?
COC(=O)c1c(NC(=O)COC(=O)CNC(=O)C2CCCCC2)sc(C)c1C | 0.04 | -27 | i | 0 | -31
O=[N+]([O-])c1cccc(/C=C/c2nc3ccc([N+](=O)[O-])cc3[nH]2)c1 | -1.4 | 11 | i | 55* | .
COc1cc(-c2[nH]ncc2CN2CCCC2c2nonc2C)cc(OC)c1OC (configuration not stated) | -0.07 | 16 | i | -1 | .
CCCC(c1nnnn1C1CCCC1)N1CCN(c2ccccc2F)CC1 (configuration not stated) | -1.2 | -22 | i | 34 | -57
O=C1CN(C(=O)c2ccco2)C(c2ccccc2)c2cc(Cl)ccc2N1 (configuration not stated) | 0.21 | -30 | i | 17 | 10
O=C(Oc1cccc(C(=S)N2CCCCC2)c1)c1ccccc1 | . | 60* | i | -6 | 0
Cc1nn(C)cc1CNCc1ccc(OCC(O)CN(C)Cc2ccccc2)cc1 (configuration not stated) | . | -3 | i | 86* | 15
Cc1cc(C)cc(C(=O)NC(=S)Nc2ccc(Cc3ccncc3)cc2)c1 | . | 30 | i | 11 | 33
Cc1sc(NC(=O)c2ccco2)c(C(c2cccnc2)N2CCC(C)CC2)c1C (configuration not stated) | -1.1 | -14 | i | 91* | 54
CCOc1ccccc1NC(=O)CSc1ccc([N+](=O)[O-])cc1 | -0.14 | -8 | i | -3 | .
CCOC(=O)c1c(C)n(C)c2c(C)cc(O)c(OC(C)=O)c12 | 0.3 | -5 | i | -3 | -29
Cn1c(SCC(=O)N/N=C/c2ccc([N+](=O)[O-])s2)nnc1-c1ccc(Cl)cc1 | -0.13 | 85 | i | 100* | -66
Cc1cc(/C=C2\SC(=Nc3ccc(F)cc3)NC2=O)c(C)n1-c1ccc(S(N)(=O)=O)cc1 | -2.4 | -1 | i | 57* | 40
O=C(CCC(=O)NC1CCCCC1)N/N=C/c1ccncc1 | . | 0 | i | -1 | 29
CCOC(=O)C1=C(N)OC2=C(C(=O)CC(C)(C)C2)C1c1cccnc1 (configuration not stated) | 0.55 | -12 | i | 78* | -4
COc1ccccc1N(C)S(=O)(=O)c1ccc(C(=O)NCC(C)C)cc1 | 0.98 | . | i | 93* | 19
CCCCN(Cc1ccccc1)C(=O)CCN1C(=O)C2C3C=CC(C3)C2C1=O (configuration not stated) | 0.1 | 10 | i | 13 | .
O=C(/C=C(\c1ccccc1)n1cncn1)c1ccccc1 | -0.2 | -10 | i | 7 | 0
SMILES | Insulin prom up | WT yeast gro inh | Autophagy mod | L major viab | Insulin prom inh
Cc1ccccc1Oc1cc(-n2ncc(Cl)c(Cl)c2=O)ncn1 | ? | 70 | i | 100* | -270
N#CC1=C(N)NC(SCC(=O)c2ccc(Br)cc2)=C(C#N)C12CCCCC2 | -1.3 | 78* | i | 100* | -44
CCc1nc(NC(C)(C)C)c2cnn(-c3ccccc3)c2n1 | -0.05 | . | . | . | .
CN1CCCN(Cc2ccc(Cl)cc2Cl)CC1 | . | . | i | 98* | .
Clc1ccc(-c2ccc(CNCC3CCCO3)o2)cc1 (configuration not stated) | -0.89 | . | . | . | .
O=[N+]([O-])/C=C/c1cn(Cc2ccccc2)c2ccccc12 | 0.81 | 82 | i | 96* | 62
COc1cc(/C=C/CN2CCC(CO)(CC3CCCCO3)CC2)ccc1O (configuration not stated) | -0.18 | -6 | i | 1 | .
CCOC(=O)N1CCN(C(=O)CN(C)S(=O)(=O)c2ccc3c(c2)C(C)(C)C(=O)N3C)CC1 | -0.49 | 68* | i | 0 | 0
Clc1ccc(OCc2nnc3n2CCCCC3)c(Cl)c1 | 1.6 | . | . | . | .
